# Screen size: about 340,000 compounds; about 6,200 (1.8%) were called active. Where a call stands in place of a potency, no number is given. About 10% were inconclusive and are not listed. This excerpt belongs to a sample that is enriched for actives. Unmarked numbers belong to inactive results. Calls follow the shape of the dose curve; as a rule, active = well fitted activation curve with a large enough effect; inconclusive = small, poorly fitted or top-dose-only effect; inactive = no such curve, though single readings can be large or run the other way.
# Experiment: A quantitative high throughput screen for small molecules that induce DNA re-replication in SW480 colon adenocarcinoma cells. Also: nearly all actives have a fitted effect of over 55% in size.
# Details: Hoechst DNA content imaging, 48 h; series mostly up to 46.1 µM
# Procedure, shortened: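 Quantitative HTS format with DMSO vehicle controls; 48 hr drug incubation at 37 C, then 40 min Hoechst staining and scanning imager measurement at 405 nm excitation.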
# Potency is read from the fitted curve at half-maximal effect.
Structure (SMILES),Potency,re-replication activation
O=C(O)c1ccc(S(=O)(=O)c2ccccc2)s1,inactive,
COc1ccc(NC(=O)Nc2ccc3c(c2)C(=O)N([C@H](C)CO)C[C@H](C)[C@@H](CN(C)C(=O)Nc2ccc4c(c2)OCO4)O3)cc1,inactive,
COc1ccc(-c2nc3cnccn3c2NC(C)(C)CC(C)(C)C)cc1O,inactive,
CC1=CC(C)(C)Nc2ccc(OC(=O)CN3C(=O)C4CCCCC4C3=O)cc21 (stereo not drawn),20.6 µM (active),
CCCc1cc(=O)[nH]c(SCC(=O)Nc2ccc(C(=O)Nc3ccccc3OC)cc2)n1,inactive,
Cc1nc(N2CCOCC2)nc2c1CCCC2,inactive,
CC(C)(C)S(=O)(=O)N1Cc2cc(CO)cc(CCO)c2[C@H]1CCO,inactive,
COc1cc(OC)cc(-c2c(C#Cc3ccsc3)c3cc(-c4ccc(SC)cc4)ccc3n2C)c1,inactive,
COC(=O)c1cc(C)sc1NC(=O)CC1Nc2ccccc2NC1=O (stereo not drawn),inactive,
Cc1ccc(C2=Nc3c(ccc4ccccc34)C(c3ccncc3)=NN2)cc1,18.4 µM (active),
O=C1C[C@@H]2c3c(cccc3CN1Cc1ccccc1)C[C@@H](O)[C@H]2O,inactive,
COCCCN1C(=O)C(=O)/C(=C(/O)c2ccc3c(c2)CC(C)O3)C1c1cccnc1 (stereo not drawn),inactive,
CCN(CC)CCCC(C)n1c2nc(=O)[nH]c(=O)c-2nc2cc(Cl)ccc21 (stereo not drawn),11.6 µM (active),
COc1cc(OC)cc(-c2cc3ccc(F)cc3cn2)c1,inactive,
Cn1nc(-c2ccccc2)c(CSc2cccc(Cl)c2)c1Cl,16.4 µM (active),
CC(=O)Nc1ccc(Nc2c3ccccc3nc3ccccc23)cc1,18.4 µM (active),
COc1ccc(CC(=O)NC(C)c2ccc(Cl)c(Cl)c2)cc1S(=O)(=O)N1CCOCC1 (stereo not drawn),inactive,
COc1cc(C(=O)NC2CCN(C)CC2)ccc1Nc1ncc2c(n1)N(C1CCC(O)CC1)CCC(=O)N2C (stereo not drawn),inactive,
COc1cccc(/C=N/Nc2ncc(C(F)(F)F)cc2Cl)c1O,0.92 µM (active),
O=[N+]([O-])c1ccccc1S(=O)(=O)Nc1cccc2cccnc12,13 µM (active),
COc1ccc(CNC(=O)C[C@H]2C[C@H](C(=O)N3CCOCC3)[C@@]3(CCC4CCCC4)c4[nH]c5ccc(Cl)cc5c4CCN3C2=O)cc1OC,inactive,
Cc1ccc(SCc2c(C(=O)N/N=C/c3cccnc3)nnn2-c2nonc2N)cc1,inactive,
C#CCOCCOCCOCCNc1nc(N2CCN(C(=O)[C@H](CCCN=C(N)N)n3cc(C(N)[C@@H](C)CC)nn3)CC2)nc(N2CCN(C(=O)[C@H](CO)n3cc([C@@H](N)C(C)C)nn3)CC2)n1 (stereo partly drawn),inactive,
CC1CCCCC1NC(=O)COc1ccc(C#N)cc1 (stereo not drawn),inactive,

Structure (SMILES),Potency,re-replication activation
Cc1cc(NC(=O)C(C)SCC(=O)Nc2cccc(S(=O)(=O)N3CCCCCC3)c2)no1 (stereo not drawn),inactive,
CCOC(=O)C1(CCOc2ccccc2)CCN(Cc2cc(OC)c(O)cc2Cl)CC1,inactive,
COC(=O)[C@]1(CC(C)C)N[C@H](c2ccc(SC3CCCCC3)cc2)[C@@H]2C(=O)N(C)C(=O)[C@@H]21,inactive,
NC(=S)NN=C1CCCC(C(F)(F)F)C1 (stereo not drawn),inactive,
O=C(CN1C(=O)NC2(CCCC2)C1=O)OCCOc1ccc(F)cc1,inactive,
CC/C(=C(/c1ccccc1)c1ccc(OCC[N+](C)(C)C)cc1)c1ccccc1,inactive,
CSc1ncccc1C(=O)NCC(c1ccco1)N1CCCCC1 (stereo not drawn),inactive,
NC(=O)c1ccc(N2CCCC2)nc1,inactive,
COc1ccccc1-n1c(CNC(=O)c2ccccc2)nnc1SCC(=O)Nc1nnc(C)s1,inactive,
c1ccc(CNc2ncnc3[nH]ncc23)cc1,inactive,
CCOc1ccc2ccccc2c1/C=N/NC(=O)c1c(C)cc(C)[nH]c1=O,23.1 µM (active),
O=c1oc2ccccc2c(=O)c2ccccc12,inactive,
COc1ccc(C2NCCCC2c2ccccc2)cc1 (stereo not drawn),inactive,
CCCCC[C@@H]1C=C(C(=O)O)[C@H](c2ccc(C#N)cc2)N1S(=O)(=O)c1ccc(C)cc1,inactive,
O=C(Nc1ccc2c(c1)OCO2)C1CC1(Cl)Cl (stereo not drawn),inactive,
O=C(CC1SCCNC1=O)Nc1ccc(Cl)c(Cl)c1 (stereo not drawn),inactive,
Cc1nnc(N/N=C/C2CC=CCC2)[nH]c1=O (stereo not drawn),inactive,
O=C(Cc1ccc(Cl)cc1)NC(=S)Nc1ccccc1O,inactive,
C[C@@H](NC(=O)OC(C)(C)C)c1nnc(S(=O)(=O)Cc2ccccc2)o1,13 µM (active),
Nc1cc(=O)n(Cc2ccccc2)c(=O)n1Cc1ccccc1,inactive,
Cc1cccc(-n2ncc3c(=O)[nH]c(SCC(=O)Nc4cc(C)on4)nc32)c1,inactive,
CC(Oc1ccc2c(-c3ccccc3)cc(=O)oc2c1)C(=O)NC(Cc1c[nH]c2ccccc12)C(=O)O (stereo not drawn),inactive,
C=CC(COCc1ccccc1)N(CC(=O)OC)S(=O)(=O)c1cc(Br)ccc1OC (stereo not drawn),,4.23% [at 9.22 µM]
O=C1COc2c1ccc(O)c2O,inactive,
